Laboratory results reported in PubChem BioAssay AID493027 (The Scripps Research Institute Molecular Screening Center, 2011).
The whole screen tested about 2,000 compounds, of which about 45 (2%) were called active.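 The calls were made as follows: active = inhibition above the screen-wide mean inhibition plus 3 SD (cut at about 44% in these data); inactive = the rest.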 This excerpt belongs to a sample that is enriched for actives.

Biological target: Perilipin-1 (Homo sapiens) + 1-acylglycerol-3-phosphate O-acyltransferase ABHD5 (Homo sapiens) (UniProt O60240+Q8WTS1)
Sequence (O60240 whole entry, looked up): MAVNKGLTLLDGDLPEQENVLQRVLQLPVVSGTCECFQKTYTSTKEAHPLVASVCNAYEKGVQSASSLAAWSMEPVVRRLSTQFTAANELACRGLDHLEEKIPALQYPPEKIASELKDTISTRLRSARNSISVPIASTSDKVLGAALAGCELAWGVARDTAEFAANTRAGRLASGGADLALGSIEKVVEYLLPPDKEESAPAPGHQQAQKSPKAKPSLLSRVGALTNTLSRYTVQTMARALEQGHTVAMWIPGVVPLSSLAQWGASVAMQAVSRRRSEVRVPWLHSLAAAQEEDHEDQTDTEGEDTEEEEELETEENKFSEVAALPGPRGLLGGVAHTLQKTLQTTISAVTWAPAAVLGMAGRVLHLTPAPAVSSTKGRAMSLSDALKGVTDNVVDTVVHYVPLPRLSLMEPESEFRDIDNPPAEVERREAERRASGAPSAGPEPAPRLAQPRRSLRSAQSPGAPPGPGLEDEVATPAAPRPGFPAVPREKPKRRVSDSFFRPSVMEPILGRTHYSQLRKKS
Sequence (Q8WTS1 whole entry, looked up): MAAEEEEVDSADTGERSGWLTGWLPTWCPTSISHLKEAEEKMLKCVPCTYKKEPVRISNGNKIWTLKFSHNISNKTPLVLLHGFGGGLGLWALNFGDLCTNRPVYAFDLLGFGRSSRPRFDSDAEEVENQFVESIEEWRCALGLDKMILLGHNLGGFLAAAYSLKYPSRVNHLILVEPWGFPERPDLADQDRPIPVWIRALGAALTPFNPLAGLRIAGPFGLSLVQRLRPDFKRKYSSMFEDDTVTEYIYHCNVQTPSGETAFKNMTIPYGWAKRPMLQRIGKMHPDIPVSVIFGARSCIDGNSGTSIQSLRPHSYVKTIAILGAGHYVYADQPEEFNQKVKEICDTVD
Test: blockers of ABHD5 binding to perilipin-1 – cell lysate, split luciferase complementation, luminescence, NIH validation set, pilot screen (AID 493027);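 as to inhibition: 0% = DMSO wells with the 100% control not disclosed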
Conditions: split G. princeps luciferase complementation, 4 h; at 7.9 µM, stronger effect = higher value

Row | SMILES | inhibition
1 | COc1ccc2c(c1)CC[C@@H]1[C@@H]2CC[C@]2(C)C(=O)CC[C@@H]12 | -10.8% (inactive)
2 | Cc1ccc2[nH]c3c(c2c1)CCNC3=O | -4.86% (inactive)
3 | COc1ccc(Cc2noc(CN(C)CC3(N4CCOCC4)CCCCC3)n2)cc1OC | -1.95% (inactive)
4 | COc1cc(NC(=S)NN2CCN(C)CC2)cc(OC)c1OC | -10% (inactive)
5 | CC1(C)CC(O)(CNCc2ccc3c(c2)OCO3)CCO1 (stereo not given) | -11.9% (inactive)
6 | Cc1ccc2[nH]c3c(c2c1)CN(C)CC3 | -2.27% (inactive)
7 | CC[n+]1ccc2cc(OC)c(OC)cc2c1Cc1ccc(OC)c(OC)c1 | -12.6% (inactive)
8 | CC(CCc1ccccc1)NC(=O)/C=C/c1ccccc1 (stereo not given) | 2.76% (inactive)
9 | COc1ccccc1C(=O)c1cc2ccc(O)cc2oc1=O | 4.61% (inactive)
10 | CSCC[C@H](NC(=O)OC(C)(C)C)C(=O)N1CCC(C(=O)N[C@@H](C)C(=O)O)CC1 | -2.64% (inactive)
11 | NS(=O)(=O)c1ccc(CNC(=O)c2cc(-c3ccccc3)nc3ccccc23)cc1 | 10.2% (inactive)
12 | COc1ccccc1C(CC(=O)Nc1ccccc1C)c1ccc(OC(C)C)cc1 (stereo not given) | 0.34% (inactive)
13 | Cc1ccccc1C(=O)NNc1ncnc2c1cnn2C | -10.4% (inactive)
14 | O=P(O)(O)CP(=O)(O)O | -4.16% (inactive)
15 | COc1cccc(/C=C/C(=O)c2c(O)cc(C)oc2=O)c1O | 47.8% (active)
16 | CC(CN1c2ccccc2Sc2ccccc21)N(C)C (stereo not given) | -9.88% (inactive)
17 | O=C1ON=C(c2ccc(Cl)cc2)/C1=C/c1ccc(O)cc1 | 82.8% (active)
18 | Cn1c(=S)n(C)c2ccccc21 | -7.95% (inactive)
19 | COc1cc2c3c(c1)C(C)CC(C)(C)N3C(=O)C2=O (stereo not given) | 6.69% (inactive)
20 | O=C(Nc1ccc(Oc2c(F)c(F)c(F)c(F)c2F)cc1)OC1CCN2Cc3ccccc3N=C12 (stereo not given) | 71.9% (active)
21 | COc1ccc2oc(=O)c(C(=O)N3CCN(c4ccccc4)CC3)cc2c1 | 9.05% (inactive)
22 | Oc1[nH]c2ccccc2c1C1=NCCCC1 | -6.01% (inactive)
23 | CCc1ccc(/C=C2\Oc3cc(OC(=O)N4CCOCC4)ccc3C2=O)cc1 | 17.4% (inactive)
24 | COc1ccc(-c2nc(NC(C)=O)sc2-c2ccc(OC)cc2)cc1 | 11.4% (inactive)
25 | COc1ccc(-c2c(NC(=O)c3ccco3)n(C)c3ccccc3c2=O)cc1 | -10.8% (inactive)

Row | SMILES | inhibition
26 | COc1cc2c(cc1OC)/C(=C/c1ccc(Cl)cc1)C(=O)OC2 | 27.4% (inactive)
27 | COc1ccc(/C=C/C(=O)c2cc3cccc(OC)c3oc2=O)cc1 | 60.6% (active)
28 | CC(C)CCC1(CCNC(C)c2cccs2)CCOC(C)(C)C1 (stereo not given) | -4.9% (inactive)
29 | CC(=O)N(CCC(Cc1ccccc1)c1ccco1)Cc1ccco1 (stereo not given) | 40.8% (inactive)
30 | COc1ccc2[nH]c(C)c(CN3CCC(C)CC3)c(=O)c2c1 | -4.96% (inactive)
31 | CS(=O)(=O)Nc1cccc(C(=O)CC2(O)C(=O)Nc3ccc(Br)cc32)c1 (stereo not given) | -3.35% (inactive)
32 | COC(=O)c1cc(COc2ccc3ccc(=O)oc3c2)c(C)o1 | -9.09% (inactive)
33 | CC(=O)N(C(C)=O)c1nc2nc(C)cc(C)n2n1 | -0.49% (inactive)
34 | O=P(c1ccccc1)(c1ccccc1)c1nc(-c2ccc(Cl)cc2)oc1N1CCOCC1 | 2.59% (inactive)
35 | CCOc1cccc(N2C(=O)CC(N(CCc3ccc(OC)c(OC)c3)C(=O)CC)C2=O)c1 (stereo not given) | -6.24% (inactive)
36 | CC(C)(C)C(=O)NC(=S)Nc1sc2c(c1C(N)=O)CCC2 | 1.49% (inactive)
37 | CCOc1ccc2ccccc2c1CNc1nnnn1C | -8.53% (inactive)
38 | COc1ccc(CCN=CC2=C(O)CC(C)(C)CC2=O)cc1 | -4.85% (inactive)
39 | COc1cc2c(cc1OC)CN(Cc1ccc(C)s1)CC2 | 2.36% (inactive)
40 | CN(C)CCCN1c2ccccc2Sc2ccccc21 | -3.33% (inactive)
41 | COc1ccc(CCNC(=O)c2c(O)c3c([nH]c2=O)CCCC3)cc1 | 3.26% (inactive)
42 | O=C(Nc1cccc(Cl)c1)N1CCN2C(=O)c3ccccc3C12c1ccccc1 (stereo not given) | 6.94% (inactive)
43 | COCCn1c(SCCOc2ccccc2)nc2ccccc2c1=O | -7.89% (inactive)
44 | CC1=CC(=O)c2ccccc2C1=O | 44.4% (active)
45 | COc1ccc(/C=C2\CC/C(=C\c3ccc(OC)c(OC)c3)C2=O)cc1OC | 59.1% (active)
46 | Oc1[nH]c2ccccc2c1N=Nc1ccccc1 | -0.17% (inactive)
47 | O=C1C=CC(=O)C(C2=C3C(=O)N(CCc4ccccc4)CC(=O)N3CCC2)=C1 | 68.9% (active)
48 | Cc1ccc(C2=NOC(=O)/C2=C\C=C\c2ccccc2)cc1 | 95.6% (active)
49 | COc1ccccc1C(=O)Oc1ccc2c(c1)O/C(=C\c1ccncc1)C2=O | 45.6% (active)
50 | COc1cc2c3c(c1)C1(C(=O)N3C(C)(C)C=C2C)C(C#N)=C(N)Oc2cc(C)oc(=O)c21 (stereo not given) | -0.82% (inactive)

Row | SMILES | inhibition
51 | CN=C1c2cc3cc(OC)ccc3n2CCN1C | 3.44% (inactive)
52 | COc1cccc(-n2c(C)c3c(OC)cccc(=O)c3c2C)c1 | 12% (inactive)
53 | Cc1cc(C(=O)Nc2ccccc2C(=O)N2CCCCC2)ccc1[N+](=O)[O-] | -3.48% (inactive)
54 | O=C(O)CCn1cnc2ccccc2c1=O | 3.53% (inactive)
55 | Cc1ccc(S(=O)(=O)N[C@@H](C)C(=O)N2CCC(C(=O)N3CCC[C@H]3C(=O)O)CC2)cc1 | -8.3% (inactive)
56 | CC(=O)Oc1ccc2occ(/C=N/c3cc(=O)[nH]c(=S)[nH]3)c(=O)c2c1 | -1.72% (inactive)
57 | CCCC(=O)Nc1ccccc1NC(C)=O | -6.46% (inactive)
58 | Cc1cc(O)c2/c(=N\N)c(-c3csc(C)n3)coc2c1 | 5.2% (inactive)
59 | COC(=O)C1=C(C)NC(C)=C(C(=O)OC)C1c1ccccc1[N+](=O)[O-] | active
60 | COC(=O)c1cc(C(=O)NCCC(C)C)cc([N+](=O)[O-])c1 | -28.2% (inactive)
61 | COc1ccc(NC(=O)C2CCCN2C(=O)OC(C)(C)C)cc1 (stereo not given) | -11.3% (inactive)
62 | COc1ccc(CCNC(=O)c2ccc(Cl)cc2)cc1OC | -5.87% (inactive)
63 | COc1ccc(C2C(C#N)=C(N)Oc3cc(C)[nH]c(=O)c32)c(OC)c1OC (stereo not given) | -14.5% (inactive)
64 | CCCCNC(=O)NS(=O)(=O)c1ccc(C)cc1 | -10.7% (inactive)
65 | O=C(NCc1ccccc1Cl)NC(=O)c1ccccc1 | -2.42% (inactive)
66 | CCOC(=O)C1=C(C)NC(C)=C(C(=O)OC)C1c1cccc([N+](=O)[O-])c1 (stereo not given) | 8.95% (inactive)
67 | COc1ccc(/C=C2\CCc3ccccc3C2=O)c(OC)c1OC | -0.86% (inactive)
68 | N#C/C(=C/c1ccccc1)C(=O)NCc1ccccc1 | 53.3% (active)
69 | CCCN1CCC(NC(=O)Nc2ccc(Br)cc2)CC1 | -9.54% (inactive)
70 | CC1(c2ccccc2)CC(C)(C)N2C(=O)C(=O)c3cccc1c32 (stereo not given) | 65.7% (active)
71 | O=C(c1ccco1)N(CCC(c1ccccc1)c1ccco1)Cc1ccco1 (stereo not given) | 56.6% (active)
72 | COc1ccc(C(=O)COc2ccc(F)cc2)c(O)c1 | -7.26% (inactive)
73 | Cc1cc(-c2nn(-c3ccccc3F)cc2CN2CCC(O)CC2)c(C)s1 | -2.82% (inactive)
74 | COC(=O)c1ccc2c(c1)C(=O)/C(=C/c1ccc(O)cc1)O2 | 7.53% (inactive)
75 | COc1ccc(CNCCC(c2ccc(F)cc2)c2ccc(OC(C)C)cc2)cc1OC (stereo not given) | -6.56% (inactive)

Row | SMILES | inhibition
76 | CCN(CC)C(=O)c1ccc(O)c(OC)c1 | -1.24% (inactive)
77 | Cc1ccc(NC(=O)CSc2nc(O)c(Cc3ccccc3)c(=O)n2-c2ccccc2)cc1 | 5.86% (inactive)
78 | Cc1cccc(OCC(=O)Nc2ccc(C(=O)NCC(C)C)cc2)c1 | -6.6% (inactive)
79 | COc1cccc2c(=O)c3ccccc3oc12 | -14.7% (inactive)
80 | COc1ccc(C(=O)N2c3cc4c(cc3C(C)=CC2(C)C)OCO4)cc1 | -4.62% (inactive)
81 | C=CCc1ccc(OCC(O)COc2ccc(CC=C)cc2OC)c(OC)c1 | -1.62% (inactive)
82 | COc1ccc(C2OC[C@H]3O[C@H](O)[C@H](NC(C)=O)[C@@H](O)[C@@H]3O2)cc1 (stereo not given in full) | -8.14% (inactive)
83 | CC(C)C(=O)Nc1c(O)c2ccccc2[nH]c1=O | -16.2% (inactive)
84 | Cc1ccccc1C(=O)NCC(=O)O | 0.22% (inactive)
85 | CC(C)=CCC/C(C)=C/CC/C(C)=C/CC/C(C)=C/CC1=C(C)C(=O)c2ccccc2C1=O | 18.4% (inactive)
86 | COc1ccccc1/C=C/C(=O)c1c2c(c(C)[nH]c1=O)CCCC2 | 28.8% (inactive)
87 | c1cc(-c2ccncc2)ccn1 | -6.1% (inactive)
88 | CCC(C)NCCOc1ccccc1C (stereo not given) | -6.76% (inactive)
89 | COc1ccc2c(c1)C=CC1(O2)N(CCO)c2ccccc2C1(C)C (stereo not given) | 45.5% (active)
90 | O=C(/C=C/c1ccc2c(c1)OCO2)c1ccccn1 | 51.3% (active)
91 | C[C@H](NC(=O)Nc1ccccc1F)C(=O)O | -0.07% (inactive)
92 | O=C(CCCCCCCC(=O)c1ccccc1)c1ccccc1 | -5.61% (inactive)
93 | COc1ccccc1C(CCN(Cc1ccccc1)C(C)=O)c1ccco1 (stereo not given) | 9.44% (inactive)
94 | COC(=O)C1=C(C)N(Cc2ccco2)C(=O)/C1=C\c1ccc([N+](=O)[O-])cc1 | 86% (active)
95 | CC1(C)CC(C(CC(=O)N2CCCC2)Cc2ccccc2)CCO1 (stereo not given) | -12.5% (inactive)
96 | COc1cc(OC)cc(C(=O)N[C@@H](CCSC)c2nc3ccccc3[nH]2)c1 | 2.97% (inactive)
97 | COc1ccc(C2C(=O)c3ccccc3C2=O)cc1 | -2.92% (inactive)
98 | COc1ccc(C(=O)Oc2ccc3c(C)cc(=O)oc3c2C(C)=O)cc1 | 0.69% (inactive)
99 | CC(=O)Oc1ccc(C(=O)O)cc1OC(C)=O | 2.2% (inactive)
100 | COc1ccc(CN(CCC(c2ccccc2)c2ccc(OC(C)C)cc2)C(=O)CCl)cc1OC (stereo not given) | 64.4% (active)
